In the supplement of paper PMC10849652:
The full data set covers some 8,800 targets. This sample favours those with a hit. About 0.5% of all pairs of compound and target were hits.

Legend:
Experiment in all cases: log2 fold change, soluble protein after heating vs DMSO (PISA); higher = thermal stabilisation; K562 lysate, 10 uM; active = over 0.2 and 3.5 SD of the protein, either way, in both replicates (recomputed)
[1] = compound: C#Cc1cccc(Nc2ncnc3cc(OCCOC)c(OCCOC)cc23)c1 [erlotinib]
Procedure, shortened: (§1)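 K562 pellets were dounce-homogenised in PBS pH 7.4 with 1 mM MgCl2, and the crude extract at 1 mg/mL protein was treated with 10 μM compound for 30 min. Aliquots were heated for 3 min across 48°C-58°C, pooled, and brought to 0.5% NP-40 at 4°C; soluble protein was the supernatant after 21,000xg for 90 min. Soluble protein was quantified by TMTpro 16plex LC-MS/MS with channel sums equalised, and reported as log2 fold change in thermal stability against DMSO controls, with values from duplicates.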

[2] = compound: C/C(=N\NC(=O)C1=CC(=CC=C1)S(=O)(=O)N2CCOCC2)/C3=C(C=CC(=C3)Cl)O
Procedure, shortened: as §1

[3] = compound: C1=CC(=CC=C1C2=NC3=C(N2)C=C(C=C3)C(=O)N)OC4=CC=C(C=C4)Cl
Procedure, shortened: as §1

[4] = compound: C1=CC2=C(C=CC(=C2)/C=C\3/C(=O)NC(=NCC4=CC=CS4)S3)N=C1
Procedure, shortened: as §1

[5] = compound: C1=CC2=NC=CN=C2C=C1/C=C/3\C(=O)NC(=O)S3
Procedure, shortened: as §1

[6] = compound: C1=CC=C(C=C1)C2=NC(=C(N2)C3=CC=NC=C3)C4=CC(=C(C=C4)Cl)O
Procedure, shortened: as §1

[7] = compound: C1=CC=C2C(=C1)C3=NNC4=CC=CC(=C43)C2=O
Procedure, shortened: as §1

[8] = compound: C1CCN(C1)C(=O)NC2=CC=CC(=C2)NC3=NC=C(C(=N3)NCCC4=CN=CN4)Br
Procedure, shortened: as §1

[9] = compound: C1CN(CCC1(CC2=CC=C(C=C2)Cl)N)C3=NC=NC4=C3C=CN4
Procedure, shortened: as §1

[10] = compound: C1COCCN1CCN2C3=CC=CC=C3N=C2NC(=O)C4=CC(=CC=C4)[N+](=O)[O-] [IRAK-1-4 Inhibitor I]
Procedure, shortened: as §1

[11] = compound: C=CC(=O)N1CCC[C@@H](n2nc(-c3ccc(Oc4ccccc4)cc3)c3c(N)ncnc32)C1 [ibrutinib]
Procedure, shortened: as §1

[12] = compound: CC(=O)c1cnc2ccc(-c3cc(Cl)c(O)c(Cl)c3)nc2c1N[C@H]1CC[C@H](CN(C)C)CC1
Procedure, shortened: as §1

[13] = compound: CC(C)(C)Cn1c(N)nc2ccc(-c3[nH]c(C(C)(C)C)nc3-c3ccc(F)cc3)nc21 [ralimetinib]
Procedure, shortened: as §1

[14] = compound: CC(C)(O)CC(=O)NCCn1ccc2ncnc(Nc3ccc(Oc4cccc(C(F)(F)F)c4)c(Cl)c3)c21
Procedure, shortened: as §1

[15] = compound: CC(C)C1=C2N=C(C=C(N2N=C1)NCC3=CC=CC=C3)NCCCCCCN
Procedure, shortened: as §1

[16] = compound: CC1=C(C(CC(=O)N1)C2=CC=C(C=C2)C(F)(F)F)C(=O)NC3=C(C=C4C(=C3)C=NN4)F
Procedure, shortened: as §1

[17] = compound: CC1=C(C2=C(C=C1)C(=O)C3=CC=CC=C3N2CCCN)C
Procedure, shortened: as §1

[18] = compound: CC1=C(C=C(C=C1)NC(=O)C2=CC(=CC=C2)C(C)(C)C#N)NC3=CC4=C(C=C3)N=CN(C4=O)C
Procedure, shortened: as §1

[19] = compound: CC1=C(C=C(C=C1)NC(=O)C2=CC(=CC=C2)N(C)C)NC(=O)C3=CC=C(C=C3)O
Procedure, shortened: as §1

[20] = compound: CC1=CC=C(C=C1)SC2=C3C=C(SC3=CN=C2)C(=O)N
Procedure, shortened: as §1

Measured: log2 fold change

VPS35L (UniProt Q7Z3J2)
inactive: [1] 0.005 | [2] -0.016 | [3] -0.028 | [4] -0.001 | [5] 0.002 | [6] 0.006 | [7] -0.038 | [8] -0.028 | [9] 0.006 | [10] 0.04 | [11] 0.011 | [12] 0.023 | [13] -0.003 | [14] -0.032 | [15] 0.003 | [16] 0.007 | [17] 0.018 | [18] -0.021 | [19] 0.009 | [20] -0.005

ZNF609 (UniProt O15014)
inactive: [1] -0.035 | [2] -0.013 | [3] 0.028 | [4] -0.029 | [5] -0.053 | [6] -0.023 | [7] -0.109 | [8] -0.008 | [9] 0.026 | [10] -0.005 | [11] 0.005 | [12] -0.025 | [13] 0.01 | [14] -0.034 | [15] -0.001 | [16] 0.01 | [17] -0.045 | [18] -0.082 | [19] 0.013 | [20] -0.058

UQCC2 (UniProt Q9BRT2)
Sequence of UniProt Q9BRT2 (Q9BRT2 whole entry, looked up): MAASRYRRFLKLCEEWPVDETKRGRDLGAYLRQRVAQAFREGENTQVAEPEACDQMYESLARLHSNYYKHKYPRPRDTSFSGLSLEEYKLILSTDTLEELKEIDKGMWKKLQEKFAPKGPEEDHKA
inactive: [1] 0.037 | [2] 0.044 | [3] -0.039 | [4] 0.06 | [5] 0.001 | [6] -0.007 | [7] 0 | [8] -0.05 | [9] -0.023 | [10] 0.016 | [11] 0.054 | [12] 0 | [13] 0.006 | [14] 0.01 | [15] 0.018 | [16] -0.022 | [17] 0.016 | [18] 0.007 | [19] -0.016 | [20] -0.012

ZNF318 (UniProt Q5VUA4)
inactive: [1] 0.026 | [2] -0.033 | [3] -0.054 | [4] -0.015 | [5] -0.078 | [6] 0.003 | [7] 0.004 | [8] 0.023 | [9] 0.004 | [10] 0.012 | [11] 0.022 | [12] -0.043 | [13] 0.029 | [14] -0.06 | [15] 0.014 | [16] 0.023 | [17] 0.038 | [18] -0.036 | [19] 0.046 | [20] 0.083

ZMAT2 (UniProt Q96NC0)
Sequence of UniProt Q96NC0 (Q96NC0 whole entry, looked up): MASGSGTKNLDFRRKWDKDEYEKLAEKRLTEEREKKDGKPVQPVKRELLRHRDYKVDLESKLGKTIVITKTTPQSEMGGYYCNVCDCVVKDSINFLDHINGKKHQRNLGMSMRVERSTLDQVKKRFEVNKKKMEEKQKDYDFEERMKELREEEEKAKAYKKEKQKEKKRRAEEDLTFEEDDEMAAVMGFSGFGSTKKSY
inactive: [1] 0.025 | [2] -0.037 | [3] 0.025 | [4] -0.023 | [5] -0.026 | [6] 0.023 | [7] 0.055 | [8] -0.007 | [9] -0.048 | [10] 0.066 | [11] 0.009 | [12] -0.016 | [13] -0.011 | [14] 0.013 | [15] 0.035 | [16] -0.004 | [17] -0.021 | [18] 0.032 | [19] -0.028 | [20] -0.022

VPS39 (UniProt Q96JC1)
inactive: [1] 0.015 | [2] -0.022 | [3] -0.005 | [4] -0.003 | [5] -0.002 | [6] 0.015 | [7] -0.007 | [8] -0.034 | [9] 0.031 | [10] 0.019 | [11] 0 | [12] 0.021 | [13] -0.012 | [14] -0.056 | [15] -0.004 | [16] 0.014 | [17] 0 | [18] 0.016 | [19] -0.014 | [20] -0.005

VAV3 isoform 4 (UniProt Q9UKW4)
Sequence of UniProt Q9UKW4 (Q9UKW4 whole entry, looked up): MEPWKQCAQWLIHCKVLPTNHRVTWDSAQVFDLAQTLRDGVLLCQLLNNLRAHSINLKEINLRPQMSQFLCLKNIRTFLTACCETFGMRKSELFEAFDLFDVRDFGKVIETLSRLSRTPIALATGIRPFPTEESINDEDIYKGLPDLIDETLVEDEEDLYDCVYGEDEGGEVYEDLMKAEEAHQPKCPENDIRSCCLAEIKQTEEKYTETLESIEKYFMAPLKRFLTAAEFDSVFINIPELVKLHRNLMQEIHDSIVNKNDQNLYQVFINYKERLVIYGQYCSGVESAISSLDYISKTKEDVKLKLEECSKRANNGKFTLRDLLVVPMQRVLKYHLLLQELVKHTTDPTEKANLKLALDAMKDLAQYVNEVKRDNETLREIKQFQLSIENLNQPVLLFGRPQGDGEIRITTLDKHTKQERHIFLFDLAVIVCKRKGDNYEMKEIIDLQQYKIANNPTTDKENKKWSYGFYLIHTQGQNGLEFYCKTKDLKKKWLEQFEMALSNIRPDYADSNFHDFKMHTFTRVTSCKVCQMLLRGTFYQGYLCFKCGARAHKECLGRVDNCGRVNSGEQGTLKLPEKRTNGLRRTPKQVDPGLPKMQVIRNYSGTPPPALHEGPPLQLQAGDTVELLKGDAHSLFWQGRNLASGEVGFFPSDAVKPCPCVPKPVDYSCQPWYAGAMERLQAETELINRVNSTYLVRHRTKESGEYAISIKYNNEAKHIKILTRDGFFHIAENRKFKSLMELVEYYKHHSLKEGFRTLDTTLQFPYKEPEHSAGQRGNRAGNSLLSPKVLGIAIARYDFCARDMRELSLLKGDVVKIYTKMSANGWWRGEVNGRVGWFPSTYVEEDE
inactive: [1] 0.035 | [2] 1.07 | [3] -0.029 | [4] -0.144 | [5] 0.117 | [6] 0.012 | [7] -0.133 | [8] 0.148 | [9] -0.08 | [10] -0.017 | [11] 0.068 | [12] -0.109 | [13] -0.049 | [14] -0.013 | [15] -0.028 | [16] -0.013 | [17] 0.085 | [18] -0.03 | [19] -0.026 | [20] 0.058

UNC45A (UniProt Q9H3U1)
Sequence of UniProt Q9H3U1 (Q9H3U1 whole entry, looked up): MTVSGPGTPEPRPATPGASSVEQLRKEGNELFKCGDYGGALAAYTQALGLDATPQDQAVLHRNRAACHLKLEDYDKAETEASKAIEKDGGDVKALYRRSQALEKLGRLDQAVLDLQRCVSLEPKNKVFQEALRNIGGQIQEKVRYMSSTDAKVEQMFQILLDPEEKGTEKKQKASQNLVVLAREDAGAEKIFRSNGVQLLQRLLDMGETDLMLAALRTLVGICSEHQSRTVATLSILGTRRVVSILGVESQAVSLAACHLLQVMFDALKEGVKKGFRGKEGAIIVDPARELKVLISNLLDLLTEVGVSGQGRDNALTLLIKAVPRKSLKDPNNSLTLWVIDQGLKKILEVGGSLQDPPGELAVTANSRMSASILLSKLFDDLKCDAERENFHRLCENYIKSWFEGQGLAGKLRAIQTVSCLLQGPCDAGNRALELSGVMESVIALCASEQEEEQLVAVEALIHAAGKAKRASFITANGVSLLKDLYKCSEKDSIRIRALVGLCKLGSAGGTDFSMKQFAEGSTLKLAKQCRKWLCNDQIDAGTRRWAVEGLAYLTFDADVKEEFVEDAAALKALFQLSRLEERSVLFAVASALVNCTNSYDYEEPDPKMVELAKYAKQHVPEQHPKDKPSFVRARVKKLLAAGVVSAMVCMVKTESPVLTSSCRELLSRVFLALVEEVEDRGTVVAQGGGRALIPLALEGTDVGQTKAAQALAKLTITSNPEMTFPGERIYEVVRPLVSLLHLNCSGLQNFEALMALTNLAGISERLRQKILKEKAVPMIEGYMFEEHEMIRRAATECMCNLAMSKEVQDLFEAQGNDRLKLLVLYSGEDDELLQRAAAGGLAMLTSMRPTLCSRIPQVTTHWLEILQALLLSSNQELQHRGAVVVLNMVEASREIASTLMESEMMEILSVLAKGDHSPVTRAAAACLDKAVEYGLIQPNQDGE
inactive: [1] 0.016 | [2] 0.014 | [3] -0.039 | [4] -0.006 | [5] 0.001 | [6] -0.024 | [7] -0.037 | [8] -0.015 | [9] -0.002 | [10] -0.001 | [11] 0.002 | [12] -0.008 | [13] 0.03 | [14] -0.012 | [15] -0.009 | [16] -0.007 | [17] 0.002 | [18] 0.004 | [19] 0.002 | [20] -0.007

YLPM1 (UniProt P49750)
Sequence of UniProt P49750 (P49750 whole entry, looked up): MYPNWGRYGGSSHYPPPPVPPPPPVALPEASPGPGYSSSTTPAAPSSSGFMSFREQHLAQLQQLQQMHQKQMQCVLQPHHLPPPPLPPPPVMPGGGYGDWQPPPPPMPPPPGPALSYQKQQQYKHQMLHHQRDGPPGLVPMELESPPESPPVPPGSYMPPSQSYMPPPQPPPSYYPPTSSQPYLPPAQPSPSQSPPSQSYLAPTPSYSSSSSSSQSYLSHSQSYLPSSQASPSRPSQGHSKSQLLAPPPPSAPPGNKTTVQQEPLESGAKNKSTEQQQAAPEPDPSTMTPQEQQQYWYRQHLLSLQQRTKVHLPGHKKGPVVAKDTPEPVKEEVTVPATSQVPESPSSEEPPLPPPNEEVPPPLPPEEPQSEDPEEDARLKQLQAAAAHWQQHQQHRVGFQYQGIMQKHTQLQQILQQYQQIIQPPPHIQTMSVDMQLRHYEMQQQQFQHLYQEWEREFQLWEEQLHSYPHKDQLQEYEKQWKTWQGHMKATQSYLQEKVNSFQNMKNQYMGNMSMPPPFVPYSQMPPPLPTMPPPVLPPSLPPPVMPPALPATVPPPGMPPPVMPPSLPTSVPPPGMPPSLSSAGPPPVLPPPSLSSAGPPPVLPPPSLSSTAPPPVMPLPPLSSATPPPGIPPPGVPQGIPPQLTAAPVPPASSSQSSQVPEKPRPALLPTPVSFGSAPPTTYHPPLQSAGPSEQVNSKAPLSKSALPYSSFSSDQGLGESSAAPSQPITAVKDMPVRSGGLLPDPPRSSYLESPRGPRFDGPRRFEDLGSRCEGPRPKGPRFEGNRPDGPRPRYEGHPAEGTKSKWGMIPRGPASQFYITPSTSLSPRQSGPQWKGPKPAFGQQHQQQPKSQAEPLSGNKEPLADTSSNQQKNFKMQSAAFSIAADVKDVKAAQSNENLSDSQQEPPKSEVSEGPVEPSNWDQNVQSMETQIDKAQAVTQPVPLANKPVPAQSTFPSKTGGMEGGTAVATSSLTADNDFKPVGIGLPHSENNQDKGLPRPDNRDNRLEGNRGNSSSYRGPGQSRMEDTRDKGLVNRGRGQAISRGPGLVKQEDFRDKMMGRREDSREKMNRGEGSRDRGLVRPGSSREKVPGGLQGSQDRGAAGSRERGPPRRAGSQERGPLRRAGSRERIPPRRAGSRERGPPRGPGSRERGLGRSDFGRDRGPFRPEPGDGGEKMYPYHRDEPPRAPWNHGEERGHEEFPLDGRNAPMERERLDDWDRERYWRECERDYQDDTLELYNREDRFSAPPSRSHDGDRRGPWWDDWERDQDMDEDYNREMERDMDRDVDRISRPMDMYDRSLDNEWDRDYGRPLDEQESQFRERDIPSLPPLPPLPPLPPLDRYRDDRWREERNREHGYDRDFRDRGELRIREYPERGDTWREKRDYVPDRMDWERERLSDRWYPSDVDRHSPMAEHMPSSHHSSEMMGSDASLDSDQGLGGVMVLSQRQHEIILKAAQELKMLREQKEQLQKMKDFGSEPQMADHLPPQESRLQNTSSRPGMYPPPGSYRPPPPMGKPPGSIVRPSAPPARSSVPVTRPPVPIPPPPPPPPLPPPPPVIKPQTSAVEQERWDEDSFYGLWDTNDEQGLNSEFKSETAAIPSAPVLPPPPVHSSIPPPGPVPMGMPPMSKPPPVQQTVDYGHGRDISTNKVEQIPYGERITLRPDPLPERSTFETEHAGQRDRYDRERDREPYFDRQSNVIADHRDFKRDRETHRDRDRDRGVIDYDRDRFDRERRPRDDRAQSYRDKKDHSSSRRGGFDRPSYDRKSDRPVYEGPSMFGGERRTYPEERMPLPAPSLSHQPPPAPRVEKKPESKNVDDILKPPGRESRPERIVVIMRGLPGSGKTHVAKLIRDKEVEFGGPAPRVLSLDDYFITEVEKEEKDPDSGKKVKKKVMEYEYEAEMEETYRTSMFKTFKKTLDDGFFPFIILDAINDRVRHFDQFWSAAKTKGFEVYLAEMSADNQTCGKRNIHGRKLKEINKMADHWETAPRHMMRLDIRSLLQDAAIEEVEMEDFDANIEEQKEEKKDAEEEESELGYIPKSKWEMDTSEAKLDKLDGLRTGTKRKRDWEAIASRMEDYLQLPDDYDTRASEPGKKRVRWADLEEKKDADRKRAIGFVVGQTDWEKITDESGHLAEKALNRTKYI
active: [16] 0.301
inactive: [1] 0.026 | [2] -0.04 | [3] 0.035 | [4] -0.043 | [5] -0.018 | [6] -0.004 | [7] 0.022 | [8] 0.044 | [9] 0.019 | [10] 0.027 | [11] 0.028 | [12] -0.044 | [13] -0.002 | [14] 0.022 | [15] -0.006 | [17] -0.031 | [18] -0.017 | [19] 0 | [20] -0.046

ZDHHC18 (UniProt Q9NUE0)
inactive: [1] 0.265 | [2] -0.057 | [3] -0.371 | [4] -0.052 | [5] -0.135 | [6] 0.004 | [7] 0.038 | [8] -0.022 | [9] 0.075 | [10] 0.13 | [11] -0.103 | [12] 0.057 | [13] 0.093 | [14] -0.017 | [15] -0.137 | [16] 0.019 | [17] 0.209 | [18] -0.022 | [19] 0.073 | [20] -0.01

VPS13C (UniProt Q709C8)
active: [16] 0.251
inactive: [1] -0.007 | [2] -0.003 | [3] 0.038 | [4] 0.008 | [5] 0.017 | [6] -0.013 | [7] -0.021 | [8] 0.042 | [9] -0.012 | [10] 0.004 | [11] -0.011 | [12] 0.005 | [13] 0.02 | [14] 0.006 | [15] -0.001 | [17] -0.066 | [18] 0.041 | [19] -0.007 | [20] -0.053

ZFYVE19 (UniProt Q96K21)
Sequence of UniProt Q96K21 (Q96K21 whole entry, looked up): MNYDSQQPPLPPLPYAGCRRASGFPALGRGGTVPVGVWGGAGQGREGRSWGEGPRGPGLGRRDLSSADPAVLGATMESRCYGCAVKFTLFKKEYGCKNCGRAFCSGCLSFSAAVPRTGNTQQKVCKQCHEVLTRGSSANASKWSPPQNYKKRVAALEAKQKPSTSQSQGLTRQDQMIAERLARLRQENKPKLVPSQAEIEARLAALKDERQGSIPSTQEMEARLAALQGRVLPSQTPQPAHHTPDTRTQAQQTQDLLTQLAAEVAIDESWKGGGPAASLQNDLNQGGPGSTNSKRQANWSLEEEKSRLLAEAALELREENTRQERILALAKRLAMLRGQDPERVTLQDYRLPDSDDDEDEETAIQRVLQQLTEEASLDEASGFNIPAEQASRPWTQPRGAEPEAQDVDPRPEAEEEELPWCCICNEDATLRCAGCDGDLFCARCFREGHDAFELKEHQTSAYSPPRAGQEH
inactive: [1] -0.017 | [2] -0.056 | [3] 0.016 | [4] -0.024 | [5] -0.026 | [6] 0.055 | [7] 0.007 | [8] -0.031 | [9] 0.012 | [10] -0.027 | [11] -0.051 | [12] -0.031 | [13] -0.004 | [14] 0.009 | [15] -0.015 | [16] -0.028 | [17] -0.067 | [18] -0.037 | [19] -0.013 | [20] -0.042

VARS (UniProt P26640)
inactive: [1] 0.031 | [2] 0.035 | [3] -0.031 | [4] 0.007 | [5] 0.03 | [6] 0.019 | [7] -0.035 | [8] 0.021 | [9] -0.002 | [10] 0.011 | [11] 0.015 | [12] -0.003 | [13] 0.042 | [14] 0.018 | [15] 0.032 | [16] 0.006 | [17] -0.047 | [18] 0.001 | [19] 0.041 | [20] 0.035

XPO1 (UniProt O14980)
inactive: [1] 0.021 | [2] 0.025 | [3] -0.015 | [4] 0.017 | [5] 0.026 | [6] -0.031 | [7] -0.045 | [8] -0.005 | [9] 0.033 | [10] 0.016 | [11] -0.01 | [12] 0.008 | [13] 0.029 | [14] -0.037 | [15] -0.01 | [16] -0.007 | [17] 0.035 | [18] -0.004 | [19] 0.02 | [20] 0.019

ZBTB33 (UniProt Q86T24)
inactive: [1] 0 | [2] 0.012 | [3] 0.101 | [4] 0.062 | [5] 0.144 | [6] -0.025 | [7] -0.101 | [8] -0.053 | [9] 0.068 | [10] -0.042 | [11] 0.258 | [12] 0.183 | [13] -0.058 | [14] -0.158 | [15] 0.141 | [16] -0.027 | [17] 0.109 | [18] 0.129 | [19] 0.044 | [20] 0.109

VPS37B (UniProt Q9H9H4)
Sequence of UniProt Q9H9H4 (Q9H9H4 whole entry, looked up): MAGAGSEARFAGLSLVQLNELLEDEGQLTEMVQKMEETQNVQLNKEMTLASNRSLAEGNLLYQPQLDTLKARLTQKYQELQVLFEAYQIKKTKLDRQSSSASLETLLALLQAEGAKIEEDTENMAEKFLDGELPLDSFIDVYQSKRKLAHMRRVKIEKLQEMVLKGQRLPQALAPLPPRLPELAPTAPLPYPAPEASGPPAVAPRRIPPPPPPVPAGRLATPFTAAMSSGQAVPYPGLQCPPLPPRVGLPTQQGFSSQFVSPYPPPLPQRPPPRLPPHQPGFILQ
inactive: [1] -0.046 | [2] 0.078 | [3] 0.059 | [4] 0.002 | [5] -0.011 | [6] 0.031 | [7] 0 | [8] 0.043 | [9] 0.098 | [10] -0.012 | [11] 0.024 | [12] 0.014 | [13] -0.055 | [14] 0.009 | [15] -0.028 | [16] 0 | [17] -0.008 | [18] 0.019 | [19] 0.012 | [20] 0.028
